D3 ag: activates the human D3 dopamine receptor | P35462 | D3R DiscoveRx beta-arrestin cells, luminescence, 90 min | 410,000 tested, 0.58% active | max activation, %; in the data active = max activation above about 30%
Target sequence (P35462 whole entry, looked up): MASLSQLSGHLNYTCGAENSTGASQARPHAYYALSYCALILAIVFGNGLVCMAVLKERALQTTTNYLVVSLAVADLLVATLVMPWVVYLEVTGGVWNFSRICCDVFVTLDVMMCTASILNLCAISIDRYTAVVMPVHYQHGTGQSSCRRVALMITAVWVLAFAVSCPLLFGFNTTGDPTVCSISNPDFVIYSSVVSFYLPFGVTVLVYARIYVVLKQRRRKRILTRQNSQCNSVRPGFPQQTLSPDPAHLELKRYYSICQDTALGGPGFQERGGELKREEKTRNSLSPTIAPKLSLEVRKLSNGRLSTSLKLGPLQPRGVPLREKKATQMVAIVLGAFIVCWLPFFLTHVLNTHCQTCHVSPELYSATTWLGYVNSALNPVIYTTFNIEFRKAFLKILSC
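Agonist-mode cell screen: cells plated at 1500/well and incubated overnight at 37 °C, then exposed to library compounds for 90 min at 37 °C. Detection reagent was added for 30–60 min at room temperature, and luminescence was read.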
S2 tox: cell viability loss in ATXN counter-screen; S2 cells (HEK-293 line with an ATXN2-luciferase reporter) viability, CellTiter-Fluor protease fluorescence, 24 h; Potency, µM (titrated, usually from 56.7 µM), hits mostly cytotoxic; 400,000 tested, 0.49% active; AID 651635; note: nearly all actives have a fitted effect of over 40% in size
D3 antag: antagonists of human D3 dopamine receptor | 360,000 tested, 2.5% active | D3R cells, DiscoveRx beta-arrestin luminescence, antagonist mode; active compounds read low | max response, negative = inhibition, % | P35462; in the data active = max response below about -50%; inconclusive = no clear call, values can overlap the other calls
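Cells plated overnight at 1500 cells/well, then exposed to library compounds with dopamine controls for 90 minutes at 37 degrees C. DiscoveRx reagent added for 30–60 minutes at room temperature; luminescence read, quantitative HTS format.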
HepG2 tox: kills HepG2 cells in TGF-b inhibitor counter-screen; HepG2 CAGA-GFP viability, ATP luminescence, 18 h; Potency, µM (highest dose often 46.1 µM), usual class: cytotoxic; 410,000 tested, 0.76% active; AID 588856
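CellTiter-Glo luminescence gave cytotoxicity after 18 hours at 37 degrees C. The cells were HepG2 CAGA-GFP in 1% FBS DMEM, stimulated with 500 pg/mL TGF-beta after compound addition. %Activity was normalised to no-cell wells (complete cell-killing) and DMSO (no toxicity), and curves were fitted and classified.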
ATXN2 expr inh: inhibitors of ATXN2 expression | 360,000 tested, 0.72% active | HEK-293 ATXN2-luciferase reporter, luminescence, 24 h | Potency, µM (top dose mostly 57 µM), actives largely listed as inhibitors | AID 1745845; note: nearly all actives have a fitted effect of over 55% in size
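qHTS (up to 57 uM final) was run with 24 h compound exposure of reporter cells at 37 °C. Each well was multiplexed: SteadyGlo luminescence measured ATXN2-luciferase expression after a fluorogenic Gly-Phe-AFC viability readout (25 uM final).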
TGFb SMAD3 inh: inhibitors of TGF-b signaling. HepG2 CAGA-GFP TGF-b/SMAD3 reporter, GFP fluorescence, 18 h; TGF-beta stimulated, 500 pg/mL final. Potency, µM (series often up to 46.1 µM), actives largely listed as inhibitors. 410,000 tested, 1.2% active. AID 588855; note: nearly all actives have a fitted effect of over 65% in size
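HEPG2 CAGA-GFP reporter cells (1000/well, DMEM with 1% FBS) received compounds, then recombinant TGF-beta at 500 pg/mL final for 18 hours at 37 degrees C. Per-cell GFP summed per well was normalised to unstimulated and stimulated DMSO controls before curve fitting.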
A number is an active result. Rows were chosen to be rich in hits. Some 4.7% of all compounds tested hit in one or more screens of this group. Unless noted, calls come from the whole dose curve; as a rule, active = well fitted curve in the direction sought with a large enough effect; inconclusive = small, poorly fitted or top-dose-only effect, or another doubt; inactive = no such curve, though single readings can be large; an effect the other way counts as inactive or inconclusive.

For c1ccc(CCNc2nc(-c3ccccc3)cs2)cc1 the results were D3 ag inactive, S2 tox inactive and ATXN2 expr inh inactive.
For COC1=C(Nc2ccccc2)C(=O)C(OC)=C(Nc2ccccc2)C1=O the results were D3 ag inactive, S2 tox inactive, D3 antag inactive, HepG2 tox inactive, ATXN2 expr inh inactive and TGFb SMAD3 inh inactive.
Screening COc1ccc(NC(=O)c2c(-c3ccccc3)c(-c3ccccc3)nn(C)c2=O)c(OC)c1 returned D3 ag inactive, HepG2 tox inactive and TGFb SMAD3 inh inactive.
For CC(C)=CCc1c2c(c3occ(-c4ccc(O)cc4)c(=O)c3c1O)C=CC(C)(C)O2 the results were D3 ag 69, D3 antag inactive, HepG2 tox 10µM, ATXN2 expr inh inconclusive and TGFb SMAD3 inh 7.9µM.
`O=C(CSc1nnc(Cc2ccccc2)o1)N1CCCc2ccccc21` gave D3 ag inactive, S2 tox inactive, D3 antag inactive, HepG2 tox inactive, ATXN2 expr inh inactive and TGFb SMAD3 inh inactive.
For O=C(NCCC1=CCCCC1)C(=O)NCC(c1ccco1)N1CCN(c2ccc(F)cc2)CC1 (configuration not stated) the results were D3 ag inactive, S2 tox inconclusive, D3 antag -66, HepG2 tox inactive, ATXN2 expr inh inactive and TGFb SMAD3 inh inactive.
For N#Cc1ccccc1OCc1cn(CC(=O)c2ccc(O)cc2)nn1 the results were D3 ag inactive, S2 tox inactive, D3 antag -73.4, HepG2 tox inactive, ATXN2 expr inh inactive and TGFb SMAD3 inh inactive.
Screening COc1ccc(NC(=O)CSc2nnc(Cc3cccn3C)n2-c2ccc(C)cc2)cc1OC returned D3 ag 30, S2 tox inactive, D3 antag inactive, HepG2 tox inactive, ATXN2 expr inh inactive and TGFb SMAD3 inh inactive.
For FC(F)(F)c1cccc(N2CCN(CC3CC4C=CC3C4)CC2)c1 (configuration not stated) the results were D3 ag inactive, S2 tox inactive, D3 antag -72.4, HepG2 tox inactive, ATXN2 expr inh inactive and TGFb SMAD3 inh inactive.
`Cc1nn2c(-c3cccc(NC(=O)c4ccccc4)c3)nnc2c2ccccc12` gave D3 ag inactive, HepG2 tox inactive and TGFb SMAD3 inh inactive.
CCc1ccc(CN2CCN(C(=O)c3ccco3)CC2)cc1 was read as D3 ag 69, S2 tox inactive, D3 antag inactive, HepG2 tox inactive, ATXN2 expr inh inactive and TGFb SMAD3 inh inactive.
`O=C(CNC(=S)N(CCCN1CCOCC1)Cc1cccs1)NCc1ccc(Cl)cc1` gave D3 ag inactive, S2 tox inactive, D3 antag inactive, HepG2 tox inactive and TGFb SMAD3 inh inconclusive.
CC1CCN(S(=O)(=O)c2ccc3c(c2)N(CC(=O)NC(C)C)C(=O)CO3)CC1 was read as D3 ag inactive, S2 tox inconclusive, HepG2 tox inactive, ATXN2 expr inh inactive and TGFb SMAD3 inh inactive.
For Cc1cc(-c2ccccc2)nc2cc(C(=O)Nc3ccc(Cl)c(Cl)c3)nn12 the results were D3 ag inactive, S2 tox inactive, HepG2 tox inactive, ATXN2 expr inh inactive and TGFb SMAD3 inh inactive.
For O=C1C[C@H]2C=CCc3cccc(c32)CN1Cc1ccc(Br)cc1 the results were HepG2 tox inactive and TGFb SMAD3 inh inactive.
COc1cccc(OCC(O)CN2CCN(c3ccc(F)cc3)CC2)c1 (configuration not stated) was read as D3 ag inactive, S2 tox inactive, D3 antag inconclusive, HepG2 tox inactive, ATXN2 expr inh inactive and TGFb SMAD3 inh inactive.
Cc1ccc(NC(=O)c2ccc(-n3nncc3-c3ccccc3)cc2)cc1 was read as HepG2 tox inactive and TGFb SMAD3 inh inactive.
Screening O=C(COc1ccccc1Cl)Nc1ccc(N2CCN(C(=O)c3ccccc3)CC2)cc1 returned D3 ag inactive, S2 tox inconclusive, D3 antag inactive, HepG2 tox inactive, ATXN2 expr inh 18µM and TGFb SMAD3 inh inconclusive.
Screening CCc1cc(OCCN(C)C)ccc1Cl returned D3 ag inactive, S2 tox inactive, D3 antag inactive, HepG2 tox inactive, ATXN2 expr inh inactive and TGFb SMAD3 inh inactive.
Screening CCC(C)NC(=O)c1ccc2c(c1)N=C(C)c1cc(C)ccc1S2 (configuration not stated) returned D3 ag inactive, S2 tox inconclusive, HepG2 tox inactive, ATXN2 expr inh inactive and TGFb SMAD3 inh 7.1µM.
CC(Oc1ccc(Br)cc1)C(=O)NC1CCN(Cc2ccccc2)CC1 (configuration not stated) was read as D3 ag inactive, S2 tox inactive, D3 antag -75, HepG2 tox inactive, ATXN2 expr inh inactive and TGFb SMAD3 inh inactive.
CCc1c(CN2CCN(c3ccc(F)cc3)CC2)csc1C was read as D3 ag inactive, HepG2 tox inactive and TGFb SMAD3 inh inactive.
CC(=O)Nc1ccc(NC2=Nc3ccccc3N3C2=Nc2c(c(C)nn2-c2ccccc2)C3c2ccccc2)cc1 (configuration not stated) was read as D3 ag 34.1, S2 tox inconclusive, D3 antag inactive, HepG2 tox inactive, ATXN2 expr inh 7.94µM and TGFb SMAD3 inh inactive.
Screening O=C1CCN(Cc2ccccc2)CCN1[C@H](CO)c1ccccc1 returned D3 ag inactive, S2 tox inactive, D3 antag -51, HepG2 tox inactive, ATXN2 expr inh inactive and TGFb SMAD3 inh inconclusive.
Screening CC(=O)Nc1ccc(NC(=O)C(C)OC(=O)CNS(=O)(=O)/C=C/c2ccc(C)cc2)cc1 (configuration not stated) returned D3 ag inactive, S2 tox inactive, D3 antag -54, HepG2 tox inactive, ATXN2 expr inh inactive and TGFb SMAD3 inh inactive.
Screening COc1ccc(C(=O)NCCn2cc(SCC(=O)Nc3cccc(C)c3)c3ccccc32)cc1 returned D3 ag inactive, S2 tox inconclusive, HepG2 tox inactive, ATXN2 expr inh inconclusive and TGFb SMAD3 inh inconclusive.
`CNS(=O)(=O)c1cccc(C(=O)OCC(=O)c2ccc3c(c2)OCCO3)c1` gave D3 ag inactive, S2 tox inactive, D3 antag inactive, HepG2 tox inactive, ATXN2 expr inh 18µM and TGFb SMAD3 inh inactive.
Screening Cc1ccc2nc(N(CCCN(C)C)C(=O)c3cc(-c4cccs4)nc4ccccc34)sc2c1 returned D3 ag inactive, S2 tox 32µM, D3 antag inactive, HepG2 tox 11µM, ATXN2 expr inh inconclusive and TGFb SMAD3 inh 16µM.
For Cc1nn(Cc2cccc(C(=O)NC3CCCCC3)c2)c(C)c1Cl the results were D3 ag inactive, S2 tox inactive, D3 antag -51, HepG2 tox inactive, ATXN2 expr inh inactive and TGFb SMAD3 inh inactive.
